Values joined by “and” are separate entries in the source; they are usually repeats but may differ in a detail not shown here. Identical values can stand only once. Records with an inconclusive call do not appear. Active and inactive are the calls of the source. Unless noted, the call rests on the fitted dose curve; in most records, active means well fitted curve in the direction sought with a large enough effect in the repeat runs; inconclusive means weak or mixed curves; inactive means no such curve, though single readings can be large; an effect the other way counts as inactive or inconclusive.

The nature of assay [1]: qHTS assay to test for compound auto fluorescence at 535 nm (green) in HEK293 cells (AID 720680). (In general: Quantitative high-throughput screening tests each substance at several concentrations.)
The nature of assay [2]: qHTS assay to test for compound auto fluorescence at 535 nm (green) in HEK293 cell free culture (AID 720682). The method, boiled down: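 Green-label autofluorescence (485 nm excitation, 535 nm emission) measured on compound added to cell-free culture medium (DMEM, 10% FBS). Output is expressed relative to fluorescein.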
Assay [3] is described as follows: qHTS assay to test for compound auto fluorescence at 590 nm (red) in HEK293 cell free culture (AID 720683). In short, it runs like this: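 Red-channel autofluorescence of compounds in culture medium (DMEM, 10% FBS), no cells, measured at 540/590 nm. Rose Bengal sodium is the reference fluorophore for equivalence.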
The nature of assay [4]: qHTS assay to test for compound auto fluorescence at 590 nm (red) in HepG2 cell free culture (AID 720684). In short, it runs like this: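 Plate contents were MEM with 10% FBS plus test compound or DMSO, no cells. Fluorescence was recorded with 540 nm excitation and 590 nm emission.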
Assay [5] can be described thus: qHTS assay to test for compound auto fluorescence at 460 nm (blue) in HepG2 cell free culture (AID 720685). Further: potency means the concentration at half of the fitted maximal effect. In short, it runs like this: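 Compound (23 nL) or DMSO pinned into cell-free MEM with 10% FBS; blue fluorescence read at 405/460 nm excitation/emission, expressed as auto-fluorescence equivalency to triamterene.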
A short description of assay [6]: qHTS assay to test for compound auto fluorescence at 535 nm (green) in HepG2 cell free culture (AID 720686).
Assay [7] in a line: qHTS assay to test for compound auto fluorescence at 460 nm (blue) in HepG2 cells (AID 720687). Further: potency means the concentration at half of the fitted maximal effect. The method, boiled down: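 Blue-channel autofluorescence (Ex/Em 405/460 nm, triamterene-equivalent) was measured after 1 hr compound exposure at 37 C, 5% CO2. Cells were HepG2, plated overnight at 37 C in MEM plus 10% FBS.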
The nature of assay [8]: qHTS assay to identify small molecule antagonists of the glucocorticoid receptor (GR) signaling pathway - cell viability counter screen (AID 720693). Further: nearly all actives have a fitted effect of over 55% in size.
The nature of assay [9]: qHTS assay for identifying genotoxic compounds that show differential cytotoxicity against isogenic chicken DT40 cell lines with known DNA damage response pathways - wild type cell line (AID 743012). Further: nearly all actives have a fitted effect of over 60% in size. Further: potency means the concentration at half of the fitted maximal effect. In short, it runs like this:
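Cells (DT40 wild type, 300/well) are treated with DMSO-dissolved compounds after a ~0.5 h pre-incubation and kept 40 h at 37 C/5% CO2. Viability is then measured by CellTiter-Glo luminescence following 30 min at room temperature.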

A short description of assay [10]: qHTS assay for identifying genotoxic compounds that show differential cytotoxicity against isogenic chicken DT40 cell lines with known DNA damage response pathways - Rev3 mutant cell line (AID 743014). Further: nearly all actives have a fitted effect of over 55% in size. Further: potency means the concentration at half of the fitted maximal effect.
Assay [11] is described as follows: qHTS assay for identifying genotoxic compounds that show differential cytotoxicity against isogenic chicken DT40 cell lines with known DNA damage response pathways - Rad54/Ku70 mutant cell line (AID 743015). Further: nearly all actives have a fitted effect of over 60% in size. Further: potency means the concentration at half of the fitted maximal effect.
Assay [12] in a line: qHTS assay to identify small molecule antagonists of the androgen receptor (AR) signaling pathway - cell viability counter screen (AID 743033; further: nearly all actives have a fitted effect of over 45% in size).
A short description of assay [13]: qHTS assay to identify small molecule antagonists of the androgen receptor (AR) signaling pathway using the MDA cell line - cell viability counter screen (AID 743041; further: nearly all actives have a fitted effect of over 45% in size). In short, it runs like this:
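R1881-driven MDA-kb2 AR-luc cells, 3,000/well, were dosed with library compounds for 16 h; cell health came from CellTiter-Fluor fluorescence in the reporter wells.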

The target of assay [14] is Glucocorticoid receptor (Homo sapiens) (UniProt P04150). Kind of assay: qHTS assay to identify small molecule agonists of the glucocorticoid receptor (GR) signaling pathway (AID 720691; active means well fitted activation curve with a large enough effect in the signal ratio in the repeat runs, not every such curve was filed as active; the % refers to the signal ratio). The method, boiled down: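 Agonist mode in a HeLa line carrying a GRE-controlled beta-lactamase reporter. Compounds act for 18 h at 37 C before a 2 h room-temperature FRET substrate step and fluorescence reading.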
Chain of Glucocorticoid receptor (Homo sapiens) (P04150 whole entry, looked up): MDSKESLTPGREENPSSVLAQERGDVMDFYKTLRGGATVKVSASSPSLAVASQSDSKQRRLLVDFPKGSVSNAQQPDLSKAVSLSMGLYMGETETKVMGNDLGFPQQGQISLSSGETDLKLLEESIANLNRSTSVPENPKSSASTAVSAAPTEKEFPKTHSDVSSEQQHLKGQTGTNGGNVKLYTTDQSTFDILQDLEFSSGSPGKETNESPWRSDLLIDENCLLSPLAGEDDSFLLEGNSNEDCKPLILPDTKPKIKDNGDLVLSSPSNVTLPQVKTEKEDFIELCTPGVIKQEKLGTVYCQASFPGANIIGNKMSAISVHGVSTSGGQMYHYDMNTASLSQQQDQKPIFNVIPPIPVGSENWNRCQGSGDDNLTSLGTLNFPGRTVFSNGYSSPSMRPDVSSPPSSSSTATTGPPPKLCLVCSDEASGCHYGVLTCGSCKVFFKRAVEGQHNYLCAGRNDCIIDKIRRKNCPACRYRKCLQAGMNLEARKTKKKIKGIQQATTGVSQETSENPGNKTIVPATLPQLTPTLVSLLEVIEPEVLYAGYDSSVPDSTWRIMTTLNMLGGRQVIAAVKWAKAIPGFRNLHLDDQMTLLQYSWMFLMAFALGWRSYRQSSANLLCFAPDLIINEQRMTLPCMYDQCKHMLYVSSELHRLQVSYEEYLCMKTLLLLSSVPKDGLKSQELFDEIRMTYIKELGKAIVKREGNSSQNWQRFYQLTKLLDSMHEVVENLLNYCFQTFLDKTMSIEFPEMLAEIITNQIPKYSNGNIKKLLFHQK

Assay [15] shares this target. Kind of assay: qHTS assay to identify small molecule antagonists of the glucocorticoid receptor (GR) signaling pathway (AID 720692; active means well fitted inhibition curve with a large enough effect in the signal ratio in the repeat runs, not every such curve was filed as active; the % refers to the signal ratio). The method, boiled down:
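Cells plated, rested 4 h at 37 C/5% CO2; compounds in DMSO pin-transferred; dexamethasone added to 5 nM final; 18 h at 37 C; B/G FRET substrate added, 2 h room temperature; fluorescence measured.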

Assay [16] concerns the target Androgen receptor (Homo sapiens) (UniProt P10275). Kind of assay: qHTS assay to identify small molecule antagonists of the androgen receptor (AR) signaling pathway (AID 743035; active means well fitted inhibition curve with a large enough effect in the signal ratio in the repeat runs, not every such curve was filed as active; the % refers to the signal ratio). The method, boiled down: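 Antagonism is scored as loss of R1881-driven beta-lactamase reporter expression in HEK293 cells carrying the reporter under a UAS element, after 16 h co-treatment at 37C and a 2 h room-temperature FRET substrate read.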

For assay [17] the target is unchanged. Nature of the assay: qHTS assay to identify small molecule agonists of the androgen receptor (AR) signaling pathway (AID 743036; active means well fitted activation curve with a large enough effect in the signal ratio in the repeat runs, with a control signal flat, not every such curve was filed as active; the % refers to the signal ratio). The method, boiled down: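 AR-UAS-bla HEK293 cells, plated 4 h before dosing, were treated with compound for 16 h at 37C. beta-Lactamase reporter read after 2 h with LiveBLAzer B/G FRET substrate at room temperature.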
For assay [18] the target is unchanged. Nature of the assay: qHTS assay to identify small molecule agonists of the androgen receptor (AR) signaling pathway using the MDA cell line (AID 743040; further: nearly all actives have a fitted effect of over 20% in size). In short, it runs like this:
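After a 5 h incubation at 37C and 0% CO2, MDA-kb2 reporter cells were dosed with compounds in DMSO and kept 16 h under the same conditions. Luciferase activity was then read as luminescence with ONE-Glo.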

A short description of assay [19]: qHTS assay to test for compound auto fluorescence at 460 nm (blue) in HEK293 cell free culture (AID 720681). In short, it runs like this: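 Blue fluorescence (Ex 405/Em 460 nm, triamterene-equivalent) was read immediately after pin transfer of compound or DMSO into medium (DMEM, 10% FBS) without cells.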
Assay [20] has as its target Androgen receptor (Homo sapiens) (UniProt P10275). Nature of the assay: qHTS assay to identify small molecule antagonists of the androgen receptor (AR) signaling pathway using the MDA cell line (AID 743042; further: nearly all actives have a fitted effect of over 55% in size). The method, boiled down:
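Antagonist mode: compounds plus R1881 agonist added to MDA-kb2 AR-luc cells, incubated 16 h at 37C. Luciferase reporter luminescence quantified, with multiplexed CellTiter-Fluor readout for cell viability.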
Tags describe the fitted curve by direction and shape or compound fluorescence and quenching.

Chain of Androgen receptor (Homo sapiens) (P10275 whole entry, looked up): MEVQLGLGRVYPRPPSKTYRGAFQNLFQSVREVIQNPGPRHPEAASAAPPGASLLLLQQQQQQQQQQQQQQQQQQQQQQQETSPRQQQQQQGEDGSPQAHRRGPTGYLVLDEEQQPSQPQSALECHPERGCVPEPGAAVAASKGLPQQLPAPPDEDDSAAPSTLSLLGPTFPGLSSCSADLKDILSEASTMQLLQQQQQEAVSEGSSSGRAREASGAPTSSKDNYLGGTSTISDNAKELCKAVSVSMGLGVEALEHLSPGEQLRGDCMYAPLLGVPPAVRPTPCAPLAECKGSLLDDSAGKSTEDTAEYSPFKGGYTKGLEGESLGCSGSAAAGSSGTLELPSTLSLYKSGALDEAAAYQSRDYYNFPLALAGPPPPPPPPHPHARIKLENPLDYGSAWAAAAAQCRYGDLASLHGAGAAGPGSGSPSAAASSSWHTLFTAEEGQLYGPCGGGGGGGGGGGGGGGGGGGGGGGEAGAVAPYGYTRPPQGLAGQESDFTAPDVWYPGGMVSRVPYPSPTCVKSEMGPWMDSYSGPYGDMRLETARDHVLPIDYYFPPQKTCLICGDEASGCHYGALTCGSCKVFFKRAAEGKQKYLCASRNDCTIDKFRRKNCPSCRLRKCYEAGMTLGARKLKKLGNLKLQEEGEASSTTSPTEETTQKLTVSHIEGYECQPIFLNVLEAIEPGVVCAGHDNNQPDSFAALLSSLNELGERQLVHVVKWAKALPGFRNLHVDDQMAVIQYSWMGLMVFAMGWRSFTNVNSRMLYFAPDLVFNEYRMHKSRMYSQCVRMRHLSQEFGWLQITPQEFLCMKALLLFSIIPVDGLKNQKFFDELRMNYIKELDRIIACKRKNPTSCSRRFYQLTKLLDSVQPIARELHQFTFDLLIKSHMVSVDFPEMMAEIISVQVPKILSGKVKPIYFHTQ

For the compound `CCN(CC)C(C)=O`, the outcome in [1], in assay [2], in [3], in [4] and in assay [6] was inactive. The Potency result in assay [5], in assay [7], in assay [8], in [9], in assay [10] and in assay [11] was “inactive” in each case. Also, the Potency entry in assay [12] and in assay [13] was “inactive” in each case.

For the compound `CNCC[C@@H](Oc1ccccc1C)c1ccccc1`, the call in assay [1], in assay [2], in [3], in assay [4], in assay [6] and in assay [17] was inactive. The Potency result in assay [5], in assay [7], in [14], in assay [15], in assay [8] and in [12] was “inactive” throughout. Also, the Potency entry in assay [16], in assay [18] and in assay [13] was “inactive” throughout. In addition, the Potency in assay [9] is 16.8 µM (active); in [11] it was 29.8 µM (active).

Consider `CC1(C)CCC(C)(C)c2cc(NC(=O)c3ccc(C(=O)O)cc3)ccc21`, for which the result in assay [1], in assay [2], in [3], in assay [4] and in [6] was inactive. Also, the Potency entry in [5], in assay [7], in [14] and in assay [12] was “inactive” throughout. Moreover, the Potency in [9] was 26.6 µM (active); in assay [11] it was 23.7 µM (active).

Take `COCCOCCOCCOCCOC`: the Potency result in [19], in assay [5], in assay [7], in [14], in assay [15] and in [8] was “inactive” each time. For the same compound, the Potency entry in [9], in [10], in assay [11], in assay [12], in assay [16] and in assay [18] was “inactive” in each case. Moreover, the Potency result in assay [13] and in assay [20] was “inactive” each time. The outcome in [2], in assay [3], in assay [4] and in [6] was inactive.

With `Nc1nc(N)c2nc(CNc3ccc(C(=O)N[C@@H](CCC(=O)O)C(=O)O)cc3)cnc2n1`, the compound was classed as inactive in assay [1], in assay [2], in assay [3], in assay [4] and in assay [6]. For the same compound, the Potency in assay [5] was 35.5 µM [fluorescent] (active); in assay [7], 39.8 µM [fluorescent] (active); in [9], 11.9 µM (active); in assay [10] it was 13.3 µM (active); in [11] it was 23.7 µM (active) and 1.4 nM (active). Also, the Potency result in [14], in assay [15], in assay [8], in [12] and in [13] was “inactive” in each case.

In the case of `CC1=CC(=O)/C(=C(/C)O)C(=O)O1`, the outcome in assay [1], in assay [2], in assay [3], in assay [4] and in assay [6] was inactive. The Potency result in [5], in [7], in assay [14], in [15], in assay [8] and in assay [9] was “inactive” in each case. In addition, the Potency result in assay [10], in [12] and in assay [13] was “inactive” in each case.

In the case of `CC(=O)OC/C=C/c1ccccc1`, the compound was called inactive in assay [1], in assay [2], in [3], in assay [4] and in assay [6]. For the same compound, the Potency entry in [5], in assay [7], in [14], in [15], in assay [8] and in [9] was “inactive” in each case. For the same compound, the Potency entry in [10], in assay [12] and in assay [13] was “inactive” each time.

As for `Nc1nc(N)c(-c2ccccc2)s1`, the outcome in [1], in assay [3], in assay [4] and in assay [6] was inactive. The Potency result in assay [5], in [7], in assay [14], in assay [15], in [8] and in [9] was “inactive” in each case. Further, the Potency result in [10], in assay [11], in assay [12] and in assay [13] was “inactive” in each case.

In the case of `C[C@@H](C1=C(CCN(C)C)Cc2ccccc21)c1ccccn1`, the result in assay [1], in assay [3], in assay [4] and in assay [6] was inactive. For the same compound, the Potency result in assay [19], in [5], in assay [7], in assay [8], in assay [12] and in assay [13] was “inactive” in each case.

For the compound `O=S(=O)(O)c1ccc(O)c2ncccc12`, the compound was called inactive in assay [1], in assay [2], in assay [3], in assay [4] and in assay [6]. In addition, the Potency result in assay [5], in assay [7], in assay [14], in assay [15], in assay [8] and in [10] was “inactive” throughout. Besides, the Potency entry in [12] and in assay [13] was “inactive” throughout.

On to `COCCO`, for which the call in assay [1], in assay [2], in assay [3], in [4] and in assay [6] was inactive. Besides, the Potency entry in assay [5], in [7], in assay [14], in [15], in assay [8] and in assay [9] was “inactive” throughout. In addition, the Potency entry in [10], in assay [12] and in [13] was “inactive” each time.

Take `NC(=S)N/N=C/c1cccnc1`: the outcome in assay [1], in [3], in assay [4], in [6] and in assay [17] was inactive. The Potency entry in assay [5], in assay [7], in assay [14], in assay [15], in assay [8] and in [9] was “inactive” in each case. Besides, the Potency result in assay [10], in [11], in assay [12], in [16], in [18] and in assay [13] was “inactive” throughout. The Potency result in assay [20] was “inactive”.

Regarding `Cc1c(Cn2ccnc2)c2ccccc2n1CCC(=O)O`, the compound was classed as inactive in assay [1], in [2], in [3], in assay [4] and in assay [6]. The Potency entry in [5], in assay [7], in assay [14], in assay [15], in [8] and in assay [9] was “inactive” in each case. The Potency entry in [10], in [11], in [12] and in assay [13] was “inactive” each time.

As for `CC(C)(C)c1ccc(S)cc1`, the compound was called inactive in assay [1], in assay [2], in assay [3], in assay [4] and in assay [6]. The Potency result in assay [5], in assay [7], in assay [14], in [8], in assay [12] and in [13] was “inactive” each time.

For `CN(C)CC/C=C1\c2ccccc2COc2ccccc21`, the outcome in assay [1], in assay [3], in assay [4], in assay [6] and in assay [17] was inactive. The Potency result in assay [5], in assay [7], in assay [14], in [15], in assay [8] and in assay [18] was “inactive” in each case. The Potency entry in assay [13] and in assay [20] was “inactive” throughout. The Potency was 29.8 µM (active) in assay [9] and 26.6 µM (active) in assay [10].

For the compound `CCCCCCCC/C=C\CCCCCCCC(N)=O`, the call in assay [1], in assay [3], in assay [4], in [6] and in [17] was inactive. Moreover, the Potency result in [5], in [7], in assay [14], in assay [15], in assay [8] and in assay [9] was “inactive” throughout. Further, the Potency entry in assay [10], in assay [12], in assay [16], in assay [18], in [13] and in [20] was “inactive” each time.

These data come from PubChem BioAssay (Tox21).
